Bioassay records as filed in PubChem.
Shiga inhibitor = Shiga toxin inhibition; hit rate 9.2% among 290,000; inhibition, % at 38.7 µM; Vero cells, Shiga toxin protein synthesis inhibition reporter; in the data active = inhibition mostly above about 28%, no sharp cut-off; inactive = mostly below about 43%
Tb PYK inh = blocks Trypanosoma brucei pyruvate kinase. Q57TT1. TbPYK enzyme, Kinase-Glo Plus ATP luminescence, 45 min. Potency, µM (titrated, usually from 76.8 µM), most hits filed as inhibitors. hit rate 0.12% among 410,000. AID 624173; active = well fitted curve in the direction sought with a large enough effect; an effect the other way counts as inactive or inconclusive; also: nearly all actives have a fitted effect of over 50% in size
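T. brucei PYK with substrate was exposed to pin-transferred compounds across a concentration series, then started with 130 uM ADP (final). After 45 min at room temperature, Kinase-Glo Plus luminescence was read, normalized and curve-fitted.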
NS1 function inh = blocks influenza NS1 protein function. Potency, µM (highest dose often 46.1 µM). hit rate 0.4% among 270,000; also: actives are rising curves; nearly all actives have a fitted effect of over 50% in size
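Recovery from NS1-induced slow growth read by OD600 in budding yeast switched to galactose assay medium (pH 6.0, -URA) at 1:100 dilution. Compound 23 nl per well; the matching strain lacking NS1 serves as control.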
CHX counter = counter-screen hit for Shiga toxin inhibitors, cycloheximide | cell reporter, cycloheximide protein synthesis inhibition counterscreen | max response, % | hit rate 12% among 300,000; in the data active = max response mostly above about 13%, no sharp cut-off; inactive = mostly below about 14%; also: read at 38.3 µM for the half of the compounds with a filed dose
LmPK inhibitor = inhibitors of Leishmania mexicana pyruvate kinase | Q27686 | purified LmPK, Kinase-Glo ATP luminescence, 1 h | AID 1721 | hit rate 0.37% among 290,000 | Potency, µM (series often up to 57.5 µM), most hits filed as inhibitors; active = well fitted curve in the direction sought with a large enough effect; an effect the other way counts as inactive or inconclusive
Target sequence (Q27686 whole entry, looked up): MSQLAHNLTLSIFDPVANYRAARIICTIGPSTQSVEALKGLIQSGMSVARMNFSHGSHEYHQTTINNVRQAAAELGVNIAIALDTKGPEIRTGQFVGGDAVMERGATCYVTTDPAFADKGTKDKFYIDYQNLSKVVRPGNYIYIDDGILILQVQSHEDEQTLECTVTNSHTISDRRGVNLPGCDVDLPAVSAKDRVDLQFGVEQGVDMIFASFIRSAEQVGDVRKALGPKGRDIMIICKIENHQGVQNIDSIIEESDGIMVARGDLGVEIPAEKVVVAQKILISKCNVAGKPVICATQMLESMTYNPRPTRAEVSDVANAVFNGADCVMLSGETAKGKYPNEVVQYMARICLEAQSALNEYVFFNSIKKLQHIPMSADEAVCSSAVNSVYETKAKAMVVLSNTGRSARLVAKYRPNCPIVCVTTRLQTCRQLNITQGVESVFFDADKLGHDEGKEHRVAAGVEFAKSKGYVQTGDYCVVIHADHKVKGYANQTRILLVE
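qHTS format; LmPK 0.1 nM; substrates PEP 0.5 mM and ADP 0.1 mM. One-hour room-temperature incubation, then coupled luciferase luminescence; 0.5 nM enzyme wells mark activation.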
SARS PLP yeast = SARS-CoV PLP inhibition in yeast | AID 485353 | S. cerevisiae expressing SARS-CoV PLpro, growth rescue | hit rate 0.19% among 330,000 | Potency, µM (titrated, usually from 32.9 µM), most hits filed as activators; also: nearly all actives have a fitted effect of over 55% in size
Large screens that a line does not name were inactive. This excerpt belongs to a sample that is enriched for hits. Unless noted, calls follow the shape of the full dose curve.

CC(=O)c1sc(NC(=O)c2ccc(Cn3cc(Br)cn3)o2)nc1C	none
CCOC(=S)SCC(=O)Nc1ncc(C)s1	Shiga inhibitor 68.2, CHX counter 39.4
COC(=O)N1C(=O)[C@@](CC(C)C)(c2ccccc2)N1C(=O)OC	CHX counter 16 (no result: Tb PYK inh)
COc1ccc(NC(=O)c2ccc(-c3ccc([N+](=O)[O-])cc3)o2)cc1	none (no result: NS1 function inh)
COc1ccc(C(=O)C(Cc2ccccc2)N(C)C)cc1 (configuration not stated)	Shiga inhibitor 42, CHX counter 31
CCOc1ccc(S(=O)(=O)NCC(c2ccco2)S(=O)(=O)c2ccc(F)cc2)cc1 (configuration not stated)	none (no result: Shiga inhibitor, NS1 function inh, CHX counter, LmPK inhibitor, SARS PLP yeast)
O=C(NCCSCc1c(F)cccc1Cl)c1ccco1	CHX counter 29
COc1cccc(-c2nnc(NC(=O)C(C)C)o2)c1	none
c1ccc(CSc2nnc(-c3ccncc3)o2)cc1	Shiga inhibitor 85, CHX counter 35
Cn1c(=O)c2cc(NC(=O)NCCc3cccs3)ccc2n1C/C=C/c1ccccc1	none (no result: Shiga inhibitor, NS1 function inh, CHX counter, LmPK inhibitor, SARS PLP yeast)
O=C(Cn1c(=O)sc2ccccc21)NCc1ccccn1	Shiga inhibitor 54, CHX counter 18
O=C(O)C1=C[C@@H](C2CCCCC2)C[C@@H](OCc2ccc(CO)cc2)O1	none
COc1ccc(/C=C/C(=O)OCC(=O)NC2CCCC2)cc1	none (no result: Shiga inhibitor, NS1 function inh, CHX counter, LmPK inhibitor)
Cc1cc(NS(=O)(=O)c2ccc(NC(=O)COc3c(C)ccc(C)c3C)cc2)nc(C)n1	none (no result: Shiga inhibitor, NS1 function inh, CHX counter, LmPK inhibitor, SARS PLP yeast)
O=C(CCNc1ccc(Cl)cc1)c1cccs1	Shiga inhibitor 42, CHX counter 32
Cc1ccc(-n2c(N)cc(=O)nc2SCC(=O)N2CCN(c3ccccc3)CC2)cc1C	none
Cc1cc(C(=O)COC(=O)c2ccccc2NCCO)c(C)n1CC1CCCO1 (configuration not stated)	Shiga inhibitor 112, CHX counter 89
CCOc1ccc(N/C=C/C(=O)c2ccc(OC)c(OC)c2)cc1	Shiga inhibitor 82.5, CHX counter 40.6
CN(C)c1ccc(/C=C2\CCC/C(=C\c3ccccc3)C2=O)cc1	none
Cc1ccc(NC(=O)c2cccc(S(=O)(=O)N3CCc4ccccc4C3)c2)nc1	none (no result: Shiga inhibitor, NS1 function inh, CHX counter, LmPK inhibitor)
COc1cc(CNc2ccc3[nH]c(=O)[nH]c3c2)ccc1OCc1ccccc1Cl	none
CC(C)C[C@H]1CN([C@@H](Cc2ccccc2)CN2CCC[C@@H]2CN2C(=O)C(=O)NC[C@@H]2Cc2ccccc2)C(=O)C(=O)N1CCc1ccccc1	none (no result: Shiga inhibitor, NS1 function inh, CHX counter, LmPK inhibitor, SARS PLP yeast)
CCOC(=O)c1cnc2oc3ccccc3n2c1=O	CHX counter 58 (no result: Shiga inhibitor, SARS PLP yeast)
COc1ccc(-n2c(C)cc3cc(OC(C)=O)ccc32)cc1	CHX counter 10.7
Cc1c(N=Cc2nc3ccccc3n2C)c(=O)n(-c2ccccc2)n1C	Shiga inhibitor 63.6, CHX counter 49.3
CC(CC(=O)Nc1ccccc1)NCCCN1CCCC1=O (configuration not stated)	none
O=c1[nH]c2ccc(NCc3ccc(F)cc3)cc2[nH]1	Shiga inhibitor 41, CHX counter 13
Cc1cc(=O)n(CC(=O)Nc2cc(Cl)ccc2C)c(C(C)C)n1	none (no result: NS1 function inh)
COc1ccc(-n2nnnc2SCc2nc3ccccc3s2)cc1	Shiga inhibitor 99, Tb PYK inh inconclusive, CHX counter 68
COc1cccc(-c2nnc(-c3ccccc3NC(=O)c3ccc(F)cc3F)o2)c1	none (no result: Shiga inhibitor, NS1 function inh, CHX counter, LmPK inhibitor, SARS PLP yeast)
C=CCN(C(=O)CCC(=O)Nc1cc(C)on1)C(C(=O)NC1CCCC1)c1ccc(C)cc1 (configuration not stated)	none
c1cncc(-c2nnc(-c3cccnc3)nn2)c1	none
O=C(CN1CCOCC1)N/N=C/c1ccc(-c2cccc(Cl)c2Cl)o1	none
NNC(=O)c1ccc(CSc2nc3ccccc3s2)cc1	Shiga inhibitor 54
COc1cc(/C=N/NC(=O)c2ccoc2C)cc(OC)c1OC	none (no result: Shiga inhibitor, NS1 function inh, CHX counter, LmPK inhibitor, SARS PLP yeast)
Cn1c(Cc2ccccc2)nnc1SCC(=O)NC1CCCC1	none
Cc1ccc(NC(=O)NC2CCCCCCC2)cc1	Shiga inhibitor 70.6, CHX counter 40.4
CN1CCN(c2ccccc2NC(=O)c2ccc(OCc3ccccc3)cc2)CC1	none
Cc1cc(NC(=O)c2ccc(-c3ccc(Br)cc3)o2)cc(-c2nc3ncccc3o2)c1O	none (no result: Shiga inhibitor, NS1 function inh, CHX counter, LmPK inhibitor, SARS PLP yeast)
COC(=O)CCCNC(=O)c1ccc2nc(Cc3ccc(OC)cc3)oc2c1	CHX counter 14
COc1cccc(-n2c(O)c(C=Nc3c(C)n(C)n(-c4ccccc4)c3=O)c(=O)[nH]c2=O)c1	none
CCC(=O)N1CCN(c2ccc(NC(=O)c3ccco3)cc2Cl)CC1	CHX counter 15
COc1ccc(/C=C2/SC(c3ccc(C)cc3)=NC2=O)cc1OC	Tb PYK inh inconclusive, LmPK inhibitor inconclusive
